Here are results for seven molecules from PubChem BioAssay (Tox21).

A number with no mark means an inactive call. Results filed as inconclusive are left out. Active and inactive are the calls of the source. Unless noted, calls follow the shape of the full dose curve.

The nature of assay [1]: Nuclear factor erythroid 2-related factor 2/antioxidant responsive element (Nrf2/ARE) small molecule agonists: qHTS cell viability counter screen in human keratinocytes (AID 1919968; active = well fitted curve in the direction sought with a large enough effect in the repeat runs; an effect the other way counts as inactive or inconclusive; also: nearly all actives have a fitted effect of over 55% in size; also: potency is read from the fitted curve at half-maximal effect). An outline of the steps:
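After a 5 h attachment period, ARE-reporter keratinocytes were dosed with compounds in DMSO and then cultured 23 h at 37 C. Cell viability came from CellTiter-Fluor signal read after a further 1 h.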

Assay [2] in a line: Nuclear factor erythroid 2-related factor 2/antioxidant responsive element (Nrf2/ARE) small molecule agonists: luciferase reporter gene qHTS assay in human keratinocytes (AID 1919969). Also: nearly all actives have a fitted effect of over 35% in size. Also: potency is read from the fitted curve at half-maximal effect.
Assay [3] addresses Gonadotropin-releasing hormone receptor (Homo sapiens) (UniProt P30968). Kind of assay: Human gonadotropin-releasing hormone receptor (GnRHR) small molecule agonists, calcium flux assay in GnRHR-HEK293 cells (AID 1920063). Also: nearly all actives have a fitted effect of over 35% in size. An outline of the steps: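 We seeded human GnRHR-expressing HEK293 cells for 18 hours, loaded them with calcium dye for an hour at 37 C, added test compounds, and recorded fluorescence intensity kinetically for three minutes.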

For assay [4], the target named is KiSS-1 receptor (Homo sapiens) (UniProt Q969F8). In words: Human kisspeptin (KISS1R) small molecule agonists, calcium flux assay in KISS1R-HEK293 cells (AID 1920064; active = well fitted curve in the direction sought with a large enough effect in the repeat runs; an effect the other way counts as inactive or inconclusive). An outline of the steps:
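Kinetic calcium assay, 1 s sampling over 3 min at Ex/Em 480/540, in HEK293 cells engineered with human KISS1R; compounds delivered in DMSO after 1 h dye loading.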

Assay [5] can be described thus: G protein-coupled receptor (GPCR) small molecule agonists, calcium flux assay: HEK293 wild type cell line counter screen (AID 1920065). An outline of the steps:
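Calcium-sensitive dye, loaded 1 h at 37 C into cells cultured 18 h, reports compound-evoked calcium release as fluorescence (Ex/Em 480/540), measured over 3 min. Agonist mode; 15-point titrations, triplicate.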

A short description of assay [6]: p53 small molecule agonists, cell-based qHTS assay with human liver microsomes (AID 1963577). An outline of the steps: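 p53RE-bla cells, 4,000/well, compound added after 5 h, with human liver microsomes 0.5 mg/mL and NADPH 0.5 mg/mL final; 16 h at 37 C, then LiveBLAzer 2 h RT, fluorescence.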
Assay [7] can be described thus: p53 small molecule agonists, cell-based qHTS assay with rat liver microsomes (AID 1963578). An outline of the steps: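 p53RE-bla cells, 4,000/well, pre-incubated 5 h, then given compounds plus rat liver microsomes (0.5 mg/mL final) and NADPH (0.5 mg/mL final). Incubation 16 h at 37 C; beta-lactamase reporter read by LiveBLAzer fluorescence after 2 h at room temperature.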

The nature of assay [8]: p53 small molecule agonists, cell-based qHTS assay with human liver microsomes: qHTS cell viability counter screen (AID 1963579). Also: nearly all actives have a fitted effect of over 45% in size. Also: potency is read from the fitted curve at half-maximal effect. An outline of the steps: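 p53RE-bla cells, 4,000/well, dosed 5 hours after plating, with human liver microsomes (0.5 mg/mL final) plus NADPH (0.5 mg/mL final), 16 hours at 37 C. Viability read as CellTiter-Glo luminescence after 30 min at room temperature.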

Assay [9] can be described thus: p53 small molecule agonists, cell-based qHTS assay: qHTS cell viability counter screen (AID 1963581). Also: nearly all actives have a fitted effect of over 45% in size. Also: potency is read from the fitted curve at half-maximal effect. An outline of the steps:
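Following 5 h attachment, HCT-116 p53RE-bla cells took up compound for 16 h at 37 C; the reporter was read with B/G FRET substrate (2 h RT), and viability then via CellTiter-Glo ATP luminescence.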

The target in assay [10] is 5-hydroxytryptamine receptor 2A (Homo sapiens) (UniProt P28223). Kind of assay: 5-hydroxytryptamine receptor 2A (HTR2A) small molecule antagonists, cell-based qHTS assay (AID 1963586). Also: nearly all actives have a fitted effect of over 45% in size. An outline of the steps:
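Antagonist-mode intracellular calcium assay: DOI (4 nM) added after 5 min compound pre-incubation at room temperature to dye-loaded HTR2A-CHO cells. Fluorescence followed for 3 min, sampled every second.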

The target is the same in assay [11]. Kind of assay: 5-hydroxytryptamine receptor 2A (HTR2A) small molecule agonists, cell-based qHTS assay (AID 1963587). Also: nearly all actives have a fitted effect of over 30% in size. An outline of the steps:
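CHO cells stably expressing human HTR2A, plated 18 h, loaded with calcium dye 1 h at 37 C. Agonist mode: compounds added and intracellular calcium fluorescence recorded kinetically for 2 min at 1 sec intervals.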

Assay [12] concerns the target Muscarinic acetylcholine receptor M1 (Homo sapiens) (UniProt P11229). Kind of assay: Cholinergic receptor muscarinic 1 (CHRM1) small molecule antagonists, cell-based qHTS assay (AID 1963588). Also: nearly all actives have a fitted effect of over 40% in size. An outline of the steps: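 CHRM1-CHO calcium-flux assay, antagonist mode. Cells were seeded 18 h, dye-loaded 1 h at 37 C and given compound for 5 min at RT, then acetylcholine was added at 50nM. FDSS fluorescence was read 3 min; 15 concentrations, three runs.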

Assay [13] has the same target. Kind of assay: Cholinergic receptor muscarinic 1 (CHRM1) small molecule agonists, cell-based qHTS assay (AID 1963589). Also: nearly all actives have a fitted effect of over 35% in size. An outline of the steps: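 Measures agonist-induced intracellular calcium rise. Stable human CHRM1 CHO line, 1 h dye load at 37 C, compounds from DMSO, kinetic fluorescence read.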
The target in assay [14] is Beta-2 adrenergic receptor (Homo sapiens) (UniProt P07550). Kind of assay: Adrenergic beta2 receptor (ADRB2) small molecule antagonists, cell-based qHTS assay (AID 1963592). Also: series mostly up to about 92 µM; nearly all actives have a fitted effect of over 50% in size. An outline of the steps:
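Cells (CHO, stable ADRB2 overexpression) incubated 18-20hr at 37C; compounds added from DMSO; agonist mix (1nM isoproterenol, 100uM IBMX, 25uM Ro-20-1724) added; 0.5hr RT; d2-cAMP and anti-cAMP-cryptate added; 1hr RT; 665/615 nm read.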

The target in assay [15] is D(2) dopamine receptor (Homo sapiens) (UniProt P14416). Kind of assay: Dopamine D2 receptor (DRD2) small molecule agonists, cell-based qHTS assay (AID 1963594). Also: nearly all actives have a fitted effect of over 35% in size. An outline of the steps: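 HEK293 cells stably expressing human DRD2, pre-treated with PDE inhibitor Ro20-1724 (0.1 mM final) and compound 10 min at room temperature, then stimulated with NKH477 (200nM […]) for 30 min. cAMP read by HTRF (665/620 nm).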
D(2) dopamine receptor (Homo sapiens), sequence (P14416 whole entry, looked up): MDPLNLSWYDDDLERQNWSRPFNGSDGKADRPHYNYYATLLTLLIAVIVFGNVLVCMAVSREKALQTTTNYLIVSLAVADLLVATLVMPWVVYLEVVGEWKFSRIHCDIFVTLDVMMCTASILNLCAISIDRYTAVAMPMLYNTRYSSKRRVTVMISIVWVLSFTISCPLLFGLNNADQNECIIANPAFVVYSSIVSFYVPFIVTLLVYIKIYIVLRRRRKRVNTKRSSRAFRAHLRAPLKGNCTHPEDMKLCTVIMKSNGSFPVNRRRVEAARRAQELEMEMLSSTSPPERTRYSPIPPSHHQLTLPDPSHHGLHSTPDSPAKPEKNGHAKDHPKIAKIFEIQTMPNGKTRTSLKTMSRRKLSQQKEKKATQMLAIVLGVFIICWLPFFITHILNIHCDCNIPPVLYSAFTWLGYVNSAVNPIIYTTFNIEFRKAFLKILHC

Assay [16] can be described thus: p53 small molecule agonists, cell-based qHTS assay (AID 1963582; active = well fitted activation curve with a large enough effect in the signal ratio in the repeat runs, not every such curve was filed as active; the % refers to the signal ratio). An outline of the steps: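 In this cell-based concentration-response screen, a p53 response element drives beta-lactamase; cells received DMSO-borne compounds after 5 h culture and were incubated a further 16 h before FRET substrate development.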
A short description of assay [17]: cAMP Responsive Elements (CRE) small molecule agonists, cell-based qHTS assay (AID 1963590). An outline of the steps:
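A CRE-responsive beta-lactamase reporter in HEK 293T cells was used. Treatment ran 3 h at 37 C; detection used LiveBLAzer B/G FRET substrate for 2 h at room temperature.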

Assay [18] can be described thus: cAMP Responsive Elements (CRE) small molecule antagonists, cell-based qHTS assay (AID 1963591; active = well fitted inhibition curve with a large enough effect in the signal ratio in the repeat runs, not every such curve was filed as active; the % refers to the signal ratio). An outline of the steps: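 HEK293T cells carrying a CRE-driven beta-lactamase reporter receive compound and NKH477 (0.25 uM final) for 3 h. Fluorescence from LiveBLAzer B/G FRET substrate is read after 2 h at room temperature.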
In assay [19] the target is D(2) dopamine receptor (Homo sapiens) (UniProt P14416). Kind of assay: Dopamine D2 receptor (DRD2) small molecule antagonists, cell-based qHTS assay (AID 1963595; active = well fitted inhibition curve with a large enough effect in the signal ratio in the repeat runs, with a control signal flat; the % refers to the signal ratio). An outline of the steps: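 HTRF cAMP read-out at 665 and 620 nm emission (340 nm excitation). Antagonist mode: compounds were tested against 12 nM quinpirole in DRD2-HEK293 cells, with 200 nM NKH477 raising cAMP and 0.1 mM Ro20-1724 blocking its breakdown.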

Assay [20] is described as follows: p53 small molecule agonists, cell-based qHTS assay with rat liver microsomes: qHTS cell viability counter screen (AID 1963580). Also: nearly all actives have a fitted effect of over 45% in size. An outline of the steps:
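p53RE-bla HCT-116 cells were exposed 16 h at 37 C to compounds with rat liver microsomes (0.5 mg/mL) and NADPH (0.5 mg/mL). Viability was measured in the same wells as ATP content by CellTiter-Glo luminescence.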

Gonadotropin-releasing hormone receptor (Homo sapiens), sequence (P30968 whole entry, looked up): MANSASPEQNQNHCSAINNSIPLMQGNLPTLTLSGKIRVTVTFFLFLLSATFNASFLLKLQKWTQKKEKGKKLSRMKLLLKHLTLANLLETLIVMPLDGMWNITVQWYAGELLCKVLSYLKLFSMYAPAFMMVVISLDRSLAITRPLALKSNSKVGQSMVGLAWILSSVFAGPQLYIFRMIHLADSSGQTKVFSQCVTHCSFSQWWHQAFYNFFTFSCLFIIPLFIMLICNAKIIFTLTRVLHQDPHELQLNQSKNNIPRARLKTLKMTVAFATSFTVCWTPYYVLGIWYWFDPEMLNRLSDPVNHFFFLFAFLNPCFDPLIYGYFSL
KiSS-1 receptor (Homo sapiens), sequence (Q969F8 whole entry, looked up): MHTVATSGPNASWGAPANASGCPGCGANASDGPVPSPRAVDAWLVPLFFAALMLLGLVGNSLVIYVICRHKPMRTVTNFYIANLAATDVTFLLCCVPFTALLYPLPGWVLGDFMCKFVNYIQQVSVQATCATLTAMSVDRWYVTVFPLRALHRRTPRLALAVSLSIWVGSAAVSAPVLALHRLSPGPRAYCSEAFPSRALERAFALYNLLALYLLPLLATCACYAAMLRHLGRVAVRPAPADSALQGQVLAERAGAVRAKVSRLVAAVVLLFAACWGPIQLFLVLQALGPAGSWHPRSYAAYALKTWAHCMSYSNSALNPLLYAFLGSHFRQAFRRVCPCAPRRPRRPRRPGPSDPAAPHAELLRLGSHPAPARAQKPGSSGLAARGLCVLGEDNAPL
Muscarinic acetylcholine receptor M1 (Homo sapiens), sequence (P11229 whole entry, looked up): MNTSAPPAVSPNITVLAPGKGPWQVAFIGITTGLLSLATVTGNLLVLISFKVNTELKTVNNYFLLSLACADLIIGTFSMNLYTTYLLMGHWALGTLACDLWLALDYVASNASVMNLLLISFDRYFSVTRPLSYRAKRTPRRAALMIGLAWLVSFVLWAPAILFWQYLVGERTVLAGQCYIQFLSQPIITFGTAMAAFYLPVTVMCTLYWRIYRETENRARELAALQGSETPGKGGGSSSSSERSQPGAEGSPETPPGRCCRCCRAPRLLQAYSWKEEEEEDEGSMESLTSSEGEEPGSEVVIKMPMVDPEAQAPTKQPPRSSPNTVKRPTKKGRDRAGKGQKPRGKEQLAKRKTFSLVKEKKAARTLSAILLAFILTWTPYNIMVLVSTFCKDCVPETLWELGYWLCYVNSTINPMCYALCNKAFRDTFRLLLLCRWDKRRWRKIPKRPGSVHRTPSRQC
5-hydroxytryptamine receptor 2A (Homo sapiens), sequence (P28223 whole entry, looked up): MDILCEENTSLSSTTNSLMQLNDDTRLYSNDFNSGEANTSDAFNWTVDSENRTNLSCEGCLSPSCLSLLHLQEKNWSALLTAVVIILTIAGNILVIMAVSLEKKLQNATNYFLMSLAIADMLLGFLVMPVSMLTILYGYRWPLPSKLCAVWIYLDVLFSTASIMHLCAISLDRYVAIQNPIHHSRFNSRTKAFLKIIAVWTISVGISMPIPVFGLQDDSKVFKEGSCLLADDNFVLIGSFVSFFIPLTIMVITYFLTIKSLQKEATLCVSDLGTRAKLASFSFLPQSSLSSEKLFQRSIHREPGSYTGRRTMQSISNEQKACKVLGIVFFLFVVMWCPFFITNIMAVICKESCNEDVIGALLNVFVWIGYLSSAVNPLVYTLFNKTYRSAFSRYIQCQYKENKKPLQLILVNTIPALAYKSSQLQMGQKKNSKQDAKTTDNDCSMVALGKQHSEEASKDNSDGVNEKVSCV
Beta-2 adrenergic receptor (Homo sapiens), sequence (P07550 whole entry, looked up): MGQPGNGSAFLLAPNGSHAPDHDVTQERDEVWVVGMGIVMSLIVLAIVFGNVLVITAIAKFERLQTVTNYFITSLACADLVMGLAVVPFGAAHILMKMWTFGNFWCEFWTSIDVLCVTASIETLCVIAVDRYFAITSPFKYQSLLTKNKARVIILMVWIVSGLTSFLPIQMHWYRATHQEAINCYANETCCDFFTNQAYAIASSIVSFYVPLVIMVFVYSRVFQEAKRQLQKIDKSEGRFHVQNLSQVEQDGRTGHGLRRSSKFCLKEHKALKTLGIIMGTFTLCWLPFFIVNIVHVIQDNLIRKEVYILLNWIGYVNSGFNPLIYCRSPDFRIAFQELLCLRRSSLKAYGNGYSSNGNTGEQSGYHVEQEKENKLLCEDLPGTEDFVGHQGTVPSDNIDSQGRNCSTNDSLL

As to `C=CC(=O)OCC(COC(=O)C=C)(COC(=O)C=C)COC(=O)C=C`, the Potency in assay [1] is 9.69 µM (active); in assay [2], 6.11 µM (active); in assay [8] it was 4.08 µM (active); in assay [9], 10.2 µM (active). Besides, the Potency result in assay [3], in [4], in assay [5], in assay [6], in [7] and in [10] was “inactive” in each case. Also, the Potency result in assay [11], in assay [12], in [13], in assay [14] and in assay [15] was “inactive” in each case.
Take `CSCCCN=C=S`: the Potency entry in assay [1], in assay [3], in [4], in [5], in assay [6] and in assay [7] was “inactive” each time. For the same molecule, the Potency entry in assay [8], in [9], in [16], in [10], in assay [11] and in assay [12] was “inactive” each time. Besides, the Potency entry in assay [13], in [17], in assay [18], in [14], in [15] and in [19] was “inactive” throughout. Besides, in assay [2], the Potency is 61.1 µM (active).
As for `CCOC(=O)NC(=S)Nc1ccccc1NC(=S)NC(=O)OCC`, the Potency result in assay [1], in assay [3], in assay [4], in assay [5], in assay [6] and in assay [7] was “inactive” each time. Further, the Potency result in assay [8], in [20], in assay [10], in assay [11], in assay [12] and in [13] was “inactive” each time. Also, the Potency result in assay [14] and in assay [19] was “inactive” throughout. The Potency in [2] is 54.5 µM (active).
As for `CCCCC(=O)Cl`, the Potency entry in assay [1], in assay [2], in assay [3], in assay [4], in assay [5] and in [6] was “inactive” each time. The Potency entry in assay [7], in assay [8], in assay [16], in [10], in assay [11] and in assay [12] was “inactive” in each case. Moreover, the Potency entry in assay [13], in assay [17], in assay [18], in assay [14], in assay [15] and in assay [19] was “inactive” in each case.
As for `C[N+]1(C)[C@@H]2CC[C@H]1CC(OC(=O)C(CO)c1ccccc1)C2` (stereo partly specified), the Potency result in assay [1], in assay [2], in assay [3], in assay [4], in [5] and in [6] was “inactive” in each case. Besides, the Potency entry in assay [7], in [8], in [20], in assay [10], in assay [11] and in assay [13] was “inactive” each time. Besides, the Potency entry in assay [17], in assay [18], in [14], in assay [15] and in [19] was “inactive” throughout.
`C=CCc1ccc(OC(=O)Cc2ccccc2)c(OC)c1`: the Potency entry in [1], in assay [2], in assay [3], in assay [4], in [5] and in [6] was “inactive” each time. For the same molecule, the Potency entry in assay [7], in assay [8], in assay [9], in [16], in assay [10] and in assay [11] was “inactive” each time. Besides, the Potency entry in assay [12], in assay [13], in assay [17], in [15] and in [19] was “inactive” throughout.
Turning to `O=C(N[C@H]1CN2CCC1CC2)c1cc2ccoc2cn1`, the Potency result in assay [1], in assay [2], in [3], in [4], in [5] and in assay [6] was “inactive” in each case. Besides, the Potency entry in assay [7], in assay [20], in assay [9], in assay [16], in assay [13] and in assay [17] was “inactive” throughout. Moreover, the Potency result in assay [14], in assay [15] and in assay [19] was “inactive” throughout.
